# PL biosyn Enam: blocks phospholipid synthesis in CHO cells, Enamine compounds | AID 1347385 | ZR-82 CHO cells, pyrene fatty acid UV survival, CellTiter Blue; peroxisome-deficient CHO-K1 mutant line; plus DGAT-1, DGAT-2 and ACAT inhibitors | 0.4% of 20,000 active | calls only at 10 µM;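 active = cell survival signal 2 SD away from solvent-only control wells, confirmed on one or two retests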;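 note: 3 h compound exposure then viability read about one day after UV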
# * hit, by the source's call; i = inactive; + = active, no number. This excerpt belongs to a sample that is enriched for hits.
SMILES,PL biosyn Enam
CCCn1c(SCc2cc(C)on2)n[nH]c1=O,i
Nc1cccc(-n2nncc2C23CC4CC(CC(C4)C2)C3)c1,i
C=CCN=c1scc(-c2ccc(OC(F)F)cc2)n1/N=C(\C)c1ccc2c(c1)OCCO2,i
Cc1ccc(-c2csc(=NC(C)C)n2/N=C/c2ccc(Cl)cc2)cc1C,+
S=C(N/N=C/c1cccs1)NC1CCCCC1,+
CCOC(=O)c1c(C)[nH]c(C(=O)O)c1C,i
Cn1/c(=N/N=C/c2cn(-c3ccccc3)nc2-c2cc3ccccc3o2)sc2ccccc21,i
Cc1ccc(NP(=O)(/C=C2\N(C)c3ccccc3C2(C)C)c2ccccc2)cc1C (centres undefined),i
Fc1ccccc1CNc1cc(-c2ccccc2)c2cc3c(cc2n1)OCCO3,i
O=[N+]([O-])c1ccc(/C=N/Nc2ccc(Cl)cc2)o1,i
O=S(=O)(Nc1ccc2c(c1)CCC2)c1ccc(F)cc1,i
Cc1cc(NC(=O)CN2CC(C)CC(C)C2)no1 (centres undefined),i
CN=c1scc(-c2ccc(Br)cc2)n1/N=C/c1ccccc1F,i
Oc1[nH]c2ccc(Br)cc2c1N=Nc1ccc(Cl)c(Cl)c1,i
CCOC(=O)c1c(N)oc(C)c1C(C)=O,i
Cc1cccc(N=Nc2c(C)nn(-c3ccccc3)c2N)c1C,i
CCC(CO)[n+]1c(C)cc(C=C2Sc3ccccc3N2Cc2ccccc2)cc1C (centres undefined),+
O=S(=O)(N/N=C/c1c[nH]c2ccccc12)c1ccc(Br)cc1,i
c1csc(-c2nc(Sc3nnc(-c4cccs4)n3CC3CCCO3)c3ccccc3n2)c1 (centres undefined),i
O=P1(NCc2cccnc2)C=C(c2ccccc2)SC(c2ccccc2)=C1,i
CN(C)C(CNc1ncnc2sccc12)c1cccs1 (centres undefined),i
Cc1nc(N)sc1N=Nc1cccc2ccccc12,+
O=[N+]([O-])c1ccc(S/C(=C2/Nc3ccccc3S2)c2nc3ccccc3s2)cc1,i
CN1/C(=C\C=Nc2c(F)c(F)c(F)c(F)c2F)C(C)(C)c2ccccc21,i
Oc1ccc2ccccc2c1C=Nc1ncccn1,i
SMILES,PL biosyn Enam
CC(C)NC(=S)NN=C1CCC(C(C)(C)C)CC1 (centres undefined),i
C(=C(c1nc2ccccc2s1)c1nc2ccccc2s1)c1ccc(-c2ccccc2)cc1,i
Cc1nn(-c2ccccc2)c2c1P(=S)(Nc1ccc([N+](=O)[O-])cc1)/C(=C1/N(C)c3ccccc3C1(C)C)C=N2 (centres undefined),i
O=C(Cn1cnc2sc3c(c2c1=O)CCCC3)N1CCCC1,i
C=CCN1C(=O)/C(=N\N=C\c2c[nH]c3ccccc23)c2ccccc21,+
O=[N+]([O-])c1ccc(N2CCNCC2)c(S(=O)(=O)N2CCOCC2)c1,i
CC1CCc2c(C(=O)Nc3sc4c(c3C(N)=O)CCCC4)csc2C1 (centres undefined),i
c1ccc2cc(OCc3nc4ccccc4s3)ccc2c1,+
CC(=O)Oc1ccc2c(=O)c(Oc3ccc(I)cc3)c(C(F)(F)F)oc2c1C,i
Brc1cc(Br)c2cccnc2c1OCc1nc2ccccc2s1,i
O=S(=O)(Nc1ccc2c(c1)OCCO2)c1ccc2c(c1)CCCC2,i
CCNCC(=O)NC(C)C,i
Oc1ccc(/C=N/N=C/C2=C(N3CCOCC3)C(=C\c3ccccc3)/CC2)c(O)c1,i
C(=N\Nc1ccc2ccccc2c1)/C1=C(Sc2nc3ccccc3o2)CCCC1,i
O=C(CC12CC3CC(CC(Br)(C3)C1)C2)NCC1(N2CCCCC2)CCCCC1,i
O=[N+]([O-])c1cc(C(F)(F)F)ccc1N/N=C/c1ccc2ncccc2c1,i
CC(C)(C)N/N=C/c1cc(Br)c(O)c(Br)c1,i
CC1C/C(=N\NC(=S)NC2CCCCC2)CC(C)(C)C1 (centres undefined),+
CN1/C(=C\P(=Nc2cccc3ccccc23)(Oc2cccc3ccccc23)c2ccccc2)C(C)(C)c2ccccc21 (centres undefined),i
Oc1[nH]c2ccc(Br)cc2c1N=Nc1ccccn1,i
Nc1nc(=O)c2cccnc2s1,i
CCOC(=O)c1c(C)[nH]c(C(=O)COC(=O)c2ccc(C)s2)c1C,i
CC(=O)c1c(C)[nH]c(C(=O)Cn2ncc(Cl)c(Cl)c2=O)c1C,i
Fc1ccc(NC(=S)N/N=C2\CCc3ccccc32)c(F)c1,i
C(=N\N(c1ccccc1)c1ccccc1)/c1cn(-c2ccccc2)nc1-c1cc2ccccc2o1,i
SMILES,PL biosyn Enam
CCN1C(=Cc2cc(C)[n+](N3CCN(C)CC3)c(C)c2)Sc2ccccc21,i
Cc1cc(=S)[nH]c2ccccc12,i
C(=C\c1cn(-c2ccccc2)nc1-c1cc2ccccc2o1)/c1nc2ccccc2s1,+
Nc1ccc([N+](=O)[O-])cc1C(F)(F)F,i
FC(F)Oc1ccc(NC(=S)NC2CCCCCCC2)cc1,+
O=[N+]([O-])c1ccc(N=Nc2ccc(NCC(F)(F)C(F)F)cc2)c(Cl)c1,+
C=C(Br)Cn1c(-c2ccccc2)nc2ccccc21,i
C(=N\n1c(-c2ccccc2)csc1=NCCc1ccccc1)/c1c[nH]c2ccccc12,+
CCOC(=O)c1c(C)[nH]c(C(=O)C(C)OC(=O)C2C(C(=O)OC)=C(C)NC(C)=C2C(=O)OC)c1C (centres undefined),i
Cc1ccc(N=Nc2cc(C(C)(C)C)cc(Br)c2O)cc1,+
Nc1ccc(N2CCOCC2)cc1,i
CN(C)C=Nc1nc(-c2ccccc2)c(-c2ccccc2)s1,i
Cc1cc([N+](=O)[O-])ccc1NP1(=O)/C(=C2/N(C)c3ccccc3C2(C)C)C=NN1c1ccccc1 (centres undefined),i
O=[N+]([O-])c1cc(S(=O)(=O)N2CCCC2)ccc1Cl,i
O=S(=O)(Nc1ccc2c(c1)CCC2)c1ccc(Br)cc1,+
Cc1ccc(-n2nc(C)c(N=Nc3ccccc3C)c2N)cc1,i
c1ccc(C2=NN3C(C2)c2ccccc2OC32CCCC2)cc1 (centres undefined),i
OCCOc1cc(Br)c(Br)cc1OCCO,i
C/C(=N\n1c(-c2ccc(OC(F)F)cc2)csc1=NC(C)C)c1ccc(-n2ccnc2)cc1,+
Cc1ccc(C(=O)CSc2nnc(-c3cccs3)n2C2CC2)s1,i
C(=N\Nc1ccc(N2CCOCC2)nn1)/C1=C(N2CCOCC2)C(=C/c2ccccc2)/CC1,i
O=C1C2C3CC(C2C(=O)N1c1cccc(C(F)(F)F)c1)C1C(c2cccnc2)c2sc(=O)[nH]c2SC31 (centres undefined),i
CCOC(=O)c1ccc(C[N+]2(C)CCOCC2)o1,i
CCn1c(SCC(=O)c2cc(C)n(-c3cc(C)on3)c2C)nnc1-c1cccs1,i
CN=c1scc(-c2ccccc2)n1/N=C/c1c[nH]c2ccccc12,i
SMILES,PL biosyn Enam
COc1cc(-c2nnc(SCCSc3ccc(Cl)cc3)o2)cc(OC)c1OC,i
O=[N+]([O-])c1ccc(Cl)c(S(=O)(=O)Nc2ccc(SC(F)F)cc2)c1,i
Oc1c(Br)cc(/C=C/c2nc3ccccc3s2)cc1Br,i
Fc1ccc(NC(=S)NC2CCC(NC(=S)Nc3ccc(F)cc3)CC2)cc1 (centres undefined),i
CN(C)c1ccc(N=Nc2ccccc2Cl)cc1,+
CN1c2ccccc2C(C)(C)C12C=Cc1cc([N+](=O)[O-])ccc1O2 (centres undefined),i
CCCCN(CCCC)[P+](Nc1n[nH]c(=O)[nH]c1=O)(N(CCCC)CCCC)N(CCCC)CCCC,+
O=C(/C=C/c1cccs1)NC1CCCC1,i
CN1/C(=C\C(P(=O)(c2ccccc2)c2ccccc2)P(=O)(c2ccccc2)c2ccccc2)C(C)(C)c2ccccc21,i
